Measurements taken from PubChem BioAssay AID1159580 (chemical genetic matrix, 2015).
Several values for one entry are separate records, joined by “and”; a condition that tells them apart may be missing. Equal entries are not always repeated. Hit rate of the full screen: of about 5,500 compounds, about 2,000 (36%) were called active. Not shown: some 18% with an inconclusive outcome. Cut-off read from the data, not from the text of the source: active = normalized growth mostly below about 0.91 (no sharp cut-off); inconclusive = no clear call, values can overlap the other calls; inactive = mostly above about 0.92. This is one part of the list.

Assay: chemical genetic growth profiling, strain panel (AID 1159580);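 note: tested at 20 µM; growth read once vehicle control cultures reached saturation at 30 °C; 1 = growth at the plate median or of vehicle wells; lower values mean less growth of the strain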
Conditions: S. cerevisiae deletion strains, growth OD

Measured: normalized growth

OCCN1CCN(CCCN2c3ccccc3Sc3ccc(C(F)(F)F)cc32)CC1
active: locus YAL021C, strain ccr4, stronger effect = lower value 0.828 | locus YAL026C, strain drs2, stronger effect = lower value 0.0826 | locus YBR021W, strain FUR4, stronger effect = lower value 0.589 | locus YBR023C, strain chs3, stronger effect = lower value 0.899 | locus YDR069C, strain doa4, stronger effect = lower value 0.863 | locus YDR137W, strain rgp1, stronger effect = lower value 1.27 [resistant] | locus YDR195W, strain ref2 1.27 [resistant] | locus YDR388W, stronger effect = lower value 0.878 | locus YFR010W, strain ubp6, stronger effect = lower value 0.839 | locus YGR229C, strain SMI1, stronger effect = lower value 0.602 and 0.781 | locus YGR252W, strain gcn5, stronger effect = lower value 0.664 | locus YJL095W, strain BCK1, stronger effect = lower value 0.794
inactive: locus YAL013W, strain DEP1, stronger effect = lower value 0.947 and 0.96 | locus YAL030W, strain snc1, stronger effect = lower value 0.984 | locus YAL040C, strain CLN3, stronger effect = lower value 1.01 | locus YBL061C, strain skt5, stronger effect = lower value 0.951 | locus YBR009C, strain hhf1, stronger effect = lower value 0.935 | locus YBR171W, strain sec66, stronger effect = lower value 0.992 | locus YBR229C, strain ROT2, stronger effect = lower value 0.987 | locus YBR231C, strain swc5, stronger effect = lower value 0.964 | locus YBR279W, strain paf1, stronger effect = lower value 0.953 | locus YCL011C, strain gbp2, stronger effect = lower value 0.919 | locus YCL016C, strain dcc1, stronger effect = lower value 0.937 | locus YCL029C, strain bik1, stronger effect = lower value 0.978 | locus YCL061C, strain MRC1 (second series), stronger effect = lower value 0.957 | locus YCL069W, strain vba3, stronger effect = lower value 0.995 | locus YCR088W, strain abp1, stronger effect = lower value 0.987 | locus YDL005C, strain med2, stronger effect = lower value 1 | locus YDL035C, strain GPR1, stronger effect = lower value 0.928 | locus YDL040C, strain nat1, stronger effect = lower value 0.98 | locus YDL074C, strain BRE1, stronger effect = lower value 0.808 | locus YDL101C, strain DUN1, stronger effect = lower value 0.979 | locus YDL134C, strain PPH21, stronger effect = lower value 0.977 | locus YDL185W, strain tfp1, stronger effect = lower value 0.981 | locus YDL192W, strain arf1, stronger effect = lower value 0.963 | locus YDR001C, strain nth1, stronger effect = lower value 0.989 | locus YDR101C, strain arx1, stronger effect = lower value 0.933 | locus YDR150W, strain NUM1, stronger effect = lower value 0.997 | locus YDR159W, strain sac3, stronger effect = lower value 0.992 | locus YDR162C, strain NBP2, stronger effect = lower value 0.947 | locus YDR297W, strain sur2, stronger effect = lower value 0.981 | locus YDR318W, strain mcm21, stronger effect = lower value 0.947 | locus YDR334W, strain swr1, stronger effect = lower value 0.987 | locus YDR335W, strain msn5, stronger effect = lower value 0.972 | locus YDR363W, strain ESC2, stronger effect = lower value 0.978 | locus YDR392W, strain spt3, stronger effect = lower value 1.06 | locus YDR502C, strain sam2, stronger effect = lower value 0.939 | locus YEL003W, strain gim4, stronger effect = lower value 0.982 | locus YEL037C, strain rad23, stronger effect = lower value 0.994 | locus YEL061C, strain CIN8 (second series), stronger effect = lower value 0.973 | locus YEL061C, strain CIN8, stronger effect = lower value 0.996 | locus YER002W, strain NOP16, stronger effect = lower value 1 | locus YER015W, strain faa2, stronger effect = lower value 0.931 | locus YER016W, strain bim1, stronger effect = lower value 0.979 | locus YER110C, stronger effect = lower value 0.996 | locus YER111C, strain swi4, stronger effect = lower value 0.986 | locus YER155C, strain BEM2 (second series), stronger effect = lower value 1 | locus YER155C, strain BEM2, stronger effect = lower value 0.989 | locus YER167W, strain BCK2, stronger effect = lower value 0.974 | locus YGL078C, strain dbp3, stronger effect = lower value 0.986 | locus YGL086W, strain mad1, stronger effect = lower value 0.964 | locus YGL167C, strain pmr1, stronger effect = lower value 0.976 | locus YGL173C, strain kem1, stronger effect = lower value 0.964 | locus YGL227W, strain vid30, stronger effect = lower value 0.984 | locus YGL240W, strain doc1, stronger effect = lower value 0.997 | locus YGL248W, strain PDE1, stronger effect = lower value 0.989 | locus YGL253W, strain hxk2, stronger effect = lower value 0.917 | locus YGR078C, strain PAC10, stronger effect = lower value 0.907 and 0.971 | locus YGR135W, strain pre9, stronger effect = lower value 0.896 | locus YHR013C, strain ard1, stronger effect = lower value 1 | locus YHR027C, strain rpn1, stronger effect = lower value 0.937 | locus YHR030C, strain SLT2, stronger effect = lower value 0.933 | locus YHR079C, strain IRE1 (second series), stronger effect = lower value 0.973 | locus YHR094C, strain hxt1, stronger effect = lower value 0.992 | locus YHR129C, strain ARP1, stronger effect = lower value 0.983 | locus YHR142W, strain chs7, stronger effect = lower value 0.897 | locus YHR200W, strain rpn10, stronger effect = lower value 0.968 | locus YIL066C, strain RNR3, stronger effect = lower value 0.915 | locus YIL073C, strain SPO22, stronger effect = lower value 1.18 | locus YIL125W, strain kgd1, stronger effect = lower value 0.995 | locus YIR030C, strain dcg1, stronger effect = lower value 0.985 | locus YJL092W, strain hpr5, stronger effect = lower value 0.969 | locus YJL095W, strain BCK1 (second series), stronger effect = lower value 0.94 | locus YJL115W, strain asf1, stronger effect = lower value 0.95 | locus YJL129C, strain trk1, stronger effect = lower value 0.96 | locus YJL134W, strain LCB3, stronger effect = lower value 0.997 | locus YJL154C, strain vps35, stronger effect = lower value 0.982 | locus YJL164C, strain tpk1, stronger effect = lower value 0.917 | locus YJL166W, strain qcr8, stronger effect = lower value 0.956 | locus YJL168C, strain set2, stronger effect = lower value 0.991 | locus YJL187C, strain SWE1 (second series), stronger effect = lower value 0.905 | locus YJR043C, strain POL32, stronger effect = lower value 0.971
